Test results taken from PubChem BioAssay AID2279 (Southern Research Specialized Biocontainment Screening …, 2010).
Potency and affinity values are given separately.

Test: CCR5-tropic HIV-1 fusion blockers – cell-based, CCR5-tropic Env, dose response (AID 2279)
Conditions: CCR5-tropic HIV-1 Env, reporter read-out; series mostly up to 50 µM; inhibition: at the top concentration; call rule not given here

inhibition, inactive:
Nc1c(S(=O)(=O)O)cc(NC(=O)c2ccccc2)c2c1C(=O)c1ccccc1C2=O -0.14%
CC(C)S(=O)(=O)C1=NSC2=NC(=O)/C(=C\c3ccc(-c4ccccc4)o3)C(=N)N21 20.1%
Cc1ccc(S(=O)(=O)/N=C2/NC(=O)/C(=C/c3cc([N+](=O)[O-])ccc3O)S2)cc1 -12.6%
O=C(CSc1nc2ccccc2c(=O)n1Cc1ccccc1)Nc1ccc(Br)cc1C(=O)O 7.04%
O=C(O)CN1C(=O)/C(=C\c2ccccc2OCc2ccc(Cl)cc2Cl)SC1=S -1.58%
COc1ccc(-c2cc(-c3ccc(Cl)cc3)c(C#N)c(SCC(=O)O)n2)cc1 28.1%
O=C(O)COc1ccc(/C=C/C(=O)c2ccc(C3CCCCC3)cc2)cc1 -0.44% [at 25 µM]
CCCCCC#CCC#CCC#CCC#CCCCC(=O)O 23.7%
Cc1ccc(S(=O)(=O)Oc2ccc(/C=C3/C(=N)N4C(=NC3=O)SN=C4S(C)(=O)=O)cc2)cc1 4.93%
COc1cc(Cl)cc(C(c2c(C(=O)O)[nH]c3ccccc23)c2c(C(=O)O)[nH]c3ccccc23)c1O 0.79%
COc1cccc(C2C3=C(N=c4s/c(=C\c5ccc(OCC(=O)O)cc5)c(=O)n42)c2ccccc2CC3)c1 (centres undefined) 29.7%
CCOc1cc(/C=C2/C(=N)N3C(=NC2=O)SN=C3S(=O)(=O)CC)ccc1OC(=O)c1ccco1 -0.67%
CCc1nnc(NS(=O)(=O)c2ccc(NC(=S)NC(=O)/C=C/c3cccs3)cc2)s1 13.6%
Cc1cc(N2C(=O)C(O)=C(C(=O)c3ccc(C)o3)C2c2cccc(Oc3ccccc3)c2)no1 (centres undefined) 7.66%
COc1cc(/C=C2\C(=N)N3N=C(S(C)(=O)=O)SC3=NC2=O)cc(OC)c1OCCOc1cccc(C)c1 7.88%
CCc1oc2ccccc2c1C(=O)c1cc(Br)c(O)c(Br)c1 31%
CCS(=O)(=O)C1=NSC2=NC(=O)/C(=C\c3ccc(OS(=O)(=O)c4ccccc4)c(OC)c3)C(=N)N21 10%
O=C(O)c1ccc(-c2ccc(/C=c3/sc4nc5ccccc5n4c3=O)o2)cc1Cl 8.02%
CCOc1cc(Br)cc(C(c2c(C(=O)O)[nH]c3ccccc23)c2c(C(=O)O)[nH]c3ccccc23)c1O -22.4%
O=C(O)CN1C(=O)/C(=C\c2cccc(OCc3ccc(Cl)cc3)c2)SC1=S 28.8%
Cc1ccc(Cl)cc1N1CCN(C(=O)Cc2c(C(=O)O)[nH]c3ccc(Cl)cc23)CC1 -12.9%
COc1cccc(OCCOc2ccc(/C=C3\C(=N)N4N=C(S(C)(=O)=O)SC4=NC3=O)cc2OC)c1 14.9%
Cc1cc(/C=c2\sc3nc4ccccc4n3c2=O)c(C)n1-c1ccc(C(=O)O)cc1 34.4%
CC(C)S(=O)(=O)C1=NSC2=NC(=O)/C(=C\c3ccc(-c4cccc(C(=O)O)c4)o3)C(=N)N21 1.16%
Cc1ccc(-c2nn(-c3ccccc3)cc2/C=C2\SC(=S)N(CC(=O)O)C2=O)cc1 -2.87% [at 25 µM]
CC(C)(C)CC(C)(C)c1ccc(OCC(=O)N/N=C/c2ccc(S(=O)(=O)O)o2)cc1 5.05%
O=C(O)C1Nc2ccc(Br)cc2C2C=CCC12 (centres undefined) 5.92%
O=C(O)CSc1cc(C(=O)c2cc(F)ccc2O)cn2c(=O)c3c(-c4ccccc4)csc3nc12 24.1%
CCOc1cc(/C=N/N=C2/NC(=O)C(CC(=O)O)S2)ccc1OCc1ccc(Cl)cc1 (centres undefined) 10.5%
O=C(COc1cccc2ccccc12)Nc1ccc(Cl)cc1C(=O)O 5.35% [at 25 µM]
O=C(O)c1ccc(Nc2nc(-c3cc4ccccc4oc3=O)cs2)cc1O -11.2%
O=C1NN(c2ccccc2)C(=O)/C1=C\c1cccc(OC(=O)c2cccs2)c1 10.8%
N=C1/C(=C/c2ccc(-c3cccc(C(=O)O)c3)o2)C(=O)N=C2SC=C(c3ccccc3)N12 30.6%
CCOc1ccc(C2C(C(=O)Nc3ccccc3)=C(C)N=c3s/c(=C/c4cccc(OCC(=O)O)c4)c(=O)n32)cc1 (centres undefined) 17%
